Bioassay records from PubChem BioAssay.
Shown are actives, neighbours in structure and some others; about 6.9% of the full set was active somewhere.
CSC inhib – blocks cancer stem cells; cancer stem cell-like cells viability, luminescence; inhibition, % at 7.5 µM; hit rate 1.1% among 300,000; AID 2717; in the data active = inhibition above about 75%; inconclusive = no clear call, values can overlap the other calls; tested in HMLE shEcad cells
MPTP block – inhibitors of mitochondrial permeability transition pore; isolated mouse mitochondria, Ca2+ swelling absorbance, 30 min; inhibition, % at 10 µM; hit rate 1.4% among 360,000; AID 602449;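 active = inhibition of 50% or more, scaled per plate between neutral and stimulator controls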
SKKanGAS inh – blocks kanamycin growth of S. pyogenes SKKanGAS strain; BacTiter-Glo, 6 h; inhibition, % at 7.5 µM; hit rate 1.3% among 300,000; AID 1662;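 active = mean replicate score, as percent of positive control median, at least 50; inconclusive = mean below 50 but one replicate at or above 50; inactive = mean and every replicate below 50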;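 note: strain carries kanamycin resistance gene driven by streptokinase promoter and grows in 40 µg/ml kanamycin; loss of luminescence reflects streptokinase promoter inhibition or plain growth inhibition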
Beta apoptosis – blocks beta cell apoptosis. INS-1E cytokine-induced death, ATP luminescence, 48 h; percent of positive-control rescue, neutral wells zero. hit rate 0.8% among 300,000. AID 435005. protection from apoptosis, % (concentration not given with the values);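 active = Every replicate reaches about 75%, or at least half do and their mean reaches it too, limit read from the data; inconclusive = At least half of replicates reach the limit but their mean does not; inactive = Under half of replicates reach the limit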;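 note: higher means more ATP so stronger rescue from cytokine killing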
Mdm2-MdmX inh – human Mdm2/MdmX binding inhibition; O15151+Q00987; SaOS-2 split-luciferase Mdm2/MdmX complementation, luminescence; inhibition, % at 8 µM; hit rate 3% among 330,000; AID 485346;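 active = inhibition of at least 50% at 8 µM in the primary screen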
Target sequence (O15151 whole entry, looked up): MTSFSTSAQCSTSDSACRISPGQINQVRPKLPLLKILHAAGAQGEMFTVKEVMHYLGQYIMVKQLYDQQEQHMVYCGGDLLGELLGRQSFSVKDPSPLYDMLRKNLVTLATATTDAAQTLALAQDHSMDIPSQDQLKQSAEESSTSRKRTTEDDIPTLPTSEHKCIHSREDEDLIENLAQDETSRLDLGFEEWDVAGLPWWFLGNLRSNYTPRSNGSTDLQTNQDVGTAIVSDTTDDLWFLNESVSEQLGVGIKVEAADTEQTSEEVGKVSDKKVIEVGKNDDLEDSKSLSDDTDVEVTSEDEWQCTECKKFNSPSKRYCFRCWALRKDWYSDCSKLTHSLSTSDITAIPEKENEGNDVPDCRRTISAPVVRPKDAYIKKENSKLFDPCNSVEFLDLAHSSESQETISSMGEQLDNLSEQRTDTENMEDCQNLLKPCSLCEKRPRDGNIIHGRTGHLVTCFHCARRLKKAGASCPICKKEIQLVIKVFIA
Target sequence (Q00987 whole entry, looked up): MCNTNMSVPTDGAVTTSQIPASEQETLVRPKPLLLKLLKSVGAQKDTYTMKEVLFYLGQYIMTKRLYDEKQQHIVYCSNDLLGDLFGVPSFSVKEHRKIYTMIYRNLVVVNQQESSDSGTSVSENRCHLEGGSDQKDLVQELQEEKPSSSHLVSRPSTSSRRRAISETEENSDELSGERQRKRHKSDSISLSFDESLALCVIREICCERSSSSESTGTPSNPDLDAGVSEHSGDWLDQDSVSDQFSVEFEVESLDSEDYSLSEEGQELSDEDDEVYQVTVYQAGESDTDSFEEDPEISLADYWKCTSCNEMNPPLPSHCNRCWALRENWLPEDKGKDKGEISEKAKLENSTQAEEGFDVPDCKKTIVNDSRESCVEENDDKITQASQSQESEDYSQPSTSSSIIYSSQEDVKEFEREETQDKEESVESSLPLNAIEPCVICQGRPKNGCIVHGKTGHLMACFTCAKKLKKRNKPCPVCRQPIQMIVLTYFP
GRIN3A LBD mod – NR3A (human) ligand-binding domain modulation. NR3A LBD differential scanning fluorimetry, Tm shift; 0% = protein alone, 100% = glycine-bound protein. Tm shift relative to glycine control, % at 25 µM. hit rate 2.5% among 340,000. AID 1259313;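 active = melting temperature shift of at least 10% of the positive control shift, at one fixed dose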
Mdm2 MdmX conf – human Mdm2/MdmX binding inhibition, confirmed; inhibition, % at 8 µM; shares compounds with Mdm2-MdmX inh; hit rate 55% among 10,000; luminescent assay; in the data active = inhibition above about 40%
Full FLuc ctr – full-length luciferase inhibition in Mdm2/MdmX counter-screen | shares compounds with Mdm2-MdmX inh | SaOS-2 full-length luciferase counterscreen, luminescence | inhibition, % at 8 µM | hit rate 77% among 6,200;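 active = mean inhibition at 8 µM reaching about 37%, which flags the compound as non-specific, limit read from the data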;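 note: p53-null SaOS-2 cells with luciferase driven by a doxycycline-inducible promoter; compound on cells about two nights before reading with doxycycline added after day one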
Large screens that a line does not name were inactive (follow-up assays come after a bar, where shown).

COc1cc(-c2nnc3sc(C4CCCCC4)nn23)cc(OC)c1OC	Mdm2-MdmX inh 57 | Mdm2 MdmX conf inactive
CN1CCN(Cc2c(C(=O)N/N=C/c3cccc(Br)c3)nnn2-c2nonc2N)CC1	Mdm2-MdmX inh 84 | Mdm2 MdmX conf inactive
CC(C)(CNC(=O)c1cc(Cl)c(O)c(Cl)c1)N1CCCCC1	none (no result: CSC inhib)
O=C(CSc1nc2cc([N+](=O)[O-])ccc2n1-c1ccccc1)NCc1ccc2c(c1)OCO2	Mdm2-MdmX inh 56.0 | Mdm2 MdmX conf inactive
C=C1C(=O)O[C@@]23[C@H]1CC[C@@H](C)[C@@H]2CC[C@@]1(C)O[C@@H]31	Mdm2-MdmX inh 71 (no result: SKKanGAS inh) | Mdm2 MdmX conf inactive | Full FLuc ctr inactive
CN(C)S(=O)(=O)c1ccc(Cl)c(NC(=O)COC(=O)CCC2CCCCC2)c1	none (no result: SKKanGAS inh)
Cn1nnnc1Sc1ncnc2scc(-c3ccc(C(F)(F)F)cc3)c12	CSC inhib 93.9, Mdm2-MdmX inh 97.8 (no result: SKKanGAS inh) | Mdm2 MdmX conf 98.8 | Full FLuc ctr 50.0
CC1CCN(Cc2c(C(=O)N/N=C/c3ccccc3O)nnn2-c2nonc2N)CC1	Beta apoptosis 95, Mdm2-MdmX inh 69 (no result: CSC inhib) | Mdm2 MdmX conf 80 | Full FLuc ctr inactive
CCCCCCn1c(=O)n2n(c1=O)C[C@]1(OC(=O)NCc3ccccc3)CN(S(=O)(=O)c3ccc(C)cc3)C[C@]1(O)C2	none (no result: CSC inhib, SKKanGAS inh, Beta apoptosis, Mdm2-MdmX inh, GRIN3A LBD mod)
O=C1c2ccccc2C(=O)N1c1ncc(Cc2ccc(Cl)cc2)s1	none (no result: SKKanGAS inh, Mdm2-MdmX inh)
Cc1ccc(S(=O)(=O)Nc2cccc3c2O[C@H](CN(C)Cc2ccc(-c4ccccc4)cc2)[C@@H](C)CN([C@H](C)CO)C3=O)cc1	Mdm2-MdmX inh 53 (no result: CSC inhib, SKKanGAS inh) | Mdm2 MdmX conf inactive
OC[C@@H]1CN(Cc2ccc(-c3ccccc3)cc2)C[C@H](n2cnc3c(N4CCOCC4)ncnc32)O1	none (no result: CSC inhib, SKKanGAS inh, Beta apoptosis, Mdm2-MdmX inh, GRIN3A LBD mod)
O=C(CN(C(=O)CSc1nc2ccccc2o1)c1ccccc1F)NC1CCCCC1	none (no result: CSC inhib)
CCC1=NN(C(=O)c2ccccc2Br)C(O)(c2ccc(Br)cc2)C1 (centres undefined)	none
COc1ccc(C(NC(=O)c2cccnc2)c2cc(Cl)c3cccnc3c2O)cc1OC (centres undefined)	Beta apoptosis 91, Mdm2-MdmX inh 75 (no result: CSC inhib) | Mdm2 MdmX conf 78 | Full FLuc ctr inactive
CC(=O)Nc1ccc(S(=O)(=O)NCC(=O)OCC(=O)N2CCCCCC2)cc1	none (no result: SKKanGAS inh)
CCOC(=O)N1CCC2CC1c1cc(-c3cccc(OC)c3)ccc12 (centres undefined)	none (no result: CSC inhib, SKKanGAS inh, Beta apoptosis, Mdm2-MdmX inh)
COC(=O)c1ccc(/C=N/Nc2nc(C)c(C)s2)cc1	none
COc1ccc(S(=O)(=O)CCC(=O)O)cc1	none (no result: CSC inhib, SKKanGAS inh)
COc1ccc(N2CCN(C(=O)COC(=O)COc3cccc(C(F)(F)F)c3)CC2)cc1	none (no result: CSC inhib, SKKanGAS inh)
Cc1noc(C)c1C(=O)NNc1ccc(C(C)C)cc1	none
CC(C)C1C(C#N)=C(N)Oc2n[nH]c(-c3ccc4ccccc4c3)c21 (centres undefined)	Mdm2-MdmX inh 57 | Mdm2 MdmX conf 63 | Full FLuc ctr 50
CCOc1ccc(CNC(=O)Cn2c(=O)c3cccn3c3ccccc32)cc1	Mdm2-MdmX inh 55.3 | Mdm2 MdmX conf inactive
Cc1ccc(SC(c2ccccc2)C(Cn2cncn2)C(=O)c2ccccc2)cc1 (centres undefined)	Mdm2-MdmX inh 60 | Mdm2 MdmX conf inactive
C#CC[N+](C)(C)CCCCCCCCCC	Mdm2-MdmX inh 70.7 | Mdm2 MdmX conf 67.6 | Full FLuc ctr 55.9
O=C(Nc1ccc(-c2csc(Nc3cccc(C(F)(F)F)c3)n2)cc1)c1ccccc1	CSC inhib 136, SKKanGAS inh 84, Mdm2-MdmX inh 63, GRIN3A LBD mod 25 | Mdm2 MdmX conf inactive | Full FLuc ctr 78
C=CCN=C1NN=C(c2cc(C)n(CC=C)c2C)CS1	Mdm2-MdmX inh 87 | Mdm2 MdmX conf 89 | Full FLuc ctr 50
C=CCN(Cc1ccc(Cl)s1)C(=O)c1ccc(F)c(S(=O)(=O)N2CCOCC2)c1	none (no result: SKKanGAS inh)
CCOc1ccc(N(CC(=O)NC2CC2)S(=O)(=O)c2ccc(C)cc2)cc1	none
COCCN(C(=O)Nc1ccccc1OC)c1nc2ccccc2s1	none
COc1cccc(O)c1CN1CCC(C(=O)Nc2ccc(-c3cccc(C)c3)cc2)CC1	CSC inhib 101, Mdm2-MdmX inh 81 (no result: Beta apoptosis) | Mdm2 MdmX conf 40 | Full FLuc ctr 90
CCCCNC(=O)CSc1nc(CCC)nc2ccccc12	none
CCC(=O)N1CCc2cc(Br)cc(S(=O)(=O)NCCN3CCCC3)c21	none
CCN1C(=O)[C@H]2[C@@H](c3ccc(-c4ccc(Cl)c(Cl)c4)cc3)N[C@@](Cc3ccccc3)(C(=O)OC)[C@H]2C1=O	Mdm2-MdmX inh 57 | Mdm2 MdmX conf inactive
COc1cc(/C=C2/C(=O)N(c3ccc(Br)cc3)N=C2C)cc([N+](=O)[O-])c1O	none (no result: MPTP block, GRIN3A LBD mod)
CCOc1cc(/C=N/NC(=O)N/N=C/c2ccc(O)c(OCC)c2)ccc1O	Mdm2-MdmX inh 60 (no result: MPTP block) | Mdm2 MdmX conf 49 | Full FLuc ctr 81
COc1cccc(OC)c1C(=O)Nc1cccc(-c2ccc(N3CCOCC3)nn2)c1	none
COc1ccccc1OCCN1CSC(=S)N(C)C1	CSC inhib inconclusive, Mdm2-MdmX inh 52 | Mdm2 MdmX conf inactive | Full FLuc ctr 82
COC1(OC)C=CC(=O)C=C1NC(=O)c1ccccc1OC(C)=O	Mdm2-MdmX inh 82 | Mdm2 MdmX conf 66 | Full FLuc ctr inactive
CC(OC(=O)c1ccc2ccccc2c1)C(=O)N(C)Cc1ccccc1 (centres undefined)	none (no result: SKKanGAS inh)
COc1cc(-c2nc(-c3ccccc3)c(-c3cccs3)[nH]2)cc(OC)c1OC	CSC inhib 78, Mdm2-MdmX inh 76 | Mdm2 MdmX conf 40 | Full FLuc ctr 100
O=C1CC(C(=O)N(c2ccccc2)C(C(=O)NC2CCCC2)c2ccncc2)CS1 (centres undefined)	none (no result: SKKanGAS inh)
COc1ccccc1/C=C(\NC(=O)c1ccc(OC)c(OC)c1)C(=O)Nc1cc([N+](=O)[O-])ccc1C	Mdm2-MdmX inh 59 | Mdm2 MdmX conf inactive
CN(C)c1ccc(Nc2ncnc3ccc(Br)cc23)cc1	Mdm2-MdmX inh 78 | Mdm2 MdmX conf 68 | Full FLuc ctr 37
FC(F)(F)c1cc(CCN2C(=S)NC[C@@H]2c2ccccc2)cc(C(F)(F)F)c1	none
COc1ccc(CNCCC(c2ccc(OC(C)C)cc2)c2ccccc2OC)cc1OC (centres undefined)	Mdm2-MdmX inh 55.8 | Mdm2 MdmX conf 40.4 | Full FLuc ctr 66.1
CC1(C)CC(=O)C2=C(C1)N=c1s/c(=C/c3ccc(F)c(F)c3)c(=O)n1C2c1ccc(F)cc1 (centres undefined)	none
CCCCNc1c(-c2ccc(SC3CCCCC3)cc2)nc2cnccn12	none (no result: CSC inhib, SKKanGAS inh, Beta apoptosis)
N#Cc1cc(Oc2cccc3cccnc23)c(-n2nnc3ccccc32)cc1C#N	Mdm2-MdmX inh 62 | Mdm2 MdmX conf inactive
CC(C)=CCC/C(C)=C/CC(C)(C)CNCCN1CCNCC1	Mdm2-MdmX inh 88 (no result: MPTP block, GRIN3A LBD mod) | Mdm2 MdmX conf inactive
